Experimental data reported in PMC4336329 (PLoS ONE, 2015).
About 14,000 (4.5%) of roughly 310,000 compounds showed an effect of 50% or more. Effects have a minus sign here. Many of the other results were omitted from the sample, so strong results are more common in it than they were.

What follows are compounds tested against human ether-à-go-go-related gene (hERG) potassium channel (human, UniProt Q12809) (assay: primary screen, population patch clamp on CHO cells stably expressing hERG; higher = less effect of the substance).
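Also: peak tail current of the secondary pulse compared with the same well before compound.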

Sequence of human ether-à-go-go-related gene (hERG) potassium channel (Q12809 whole entry, looked up): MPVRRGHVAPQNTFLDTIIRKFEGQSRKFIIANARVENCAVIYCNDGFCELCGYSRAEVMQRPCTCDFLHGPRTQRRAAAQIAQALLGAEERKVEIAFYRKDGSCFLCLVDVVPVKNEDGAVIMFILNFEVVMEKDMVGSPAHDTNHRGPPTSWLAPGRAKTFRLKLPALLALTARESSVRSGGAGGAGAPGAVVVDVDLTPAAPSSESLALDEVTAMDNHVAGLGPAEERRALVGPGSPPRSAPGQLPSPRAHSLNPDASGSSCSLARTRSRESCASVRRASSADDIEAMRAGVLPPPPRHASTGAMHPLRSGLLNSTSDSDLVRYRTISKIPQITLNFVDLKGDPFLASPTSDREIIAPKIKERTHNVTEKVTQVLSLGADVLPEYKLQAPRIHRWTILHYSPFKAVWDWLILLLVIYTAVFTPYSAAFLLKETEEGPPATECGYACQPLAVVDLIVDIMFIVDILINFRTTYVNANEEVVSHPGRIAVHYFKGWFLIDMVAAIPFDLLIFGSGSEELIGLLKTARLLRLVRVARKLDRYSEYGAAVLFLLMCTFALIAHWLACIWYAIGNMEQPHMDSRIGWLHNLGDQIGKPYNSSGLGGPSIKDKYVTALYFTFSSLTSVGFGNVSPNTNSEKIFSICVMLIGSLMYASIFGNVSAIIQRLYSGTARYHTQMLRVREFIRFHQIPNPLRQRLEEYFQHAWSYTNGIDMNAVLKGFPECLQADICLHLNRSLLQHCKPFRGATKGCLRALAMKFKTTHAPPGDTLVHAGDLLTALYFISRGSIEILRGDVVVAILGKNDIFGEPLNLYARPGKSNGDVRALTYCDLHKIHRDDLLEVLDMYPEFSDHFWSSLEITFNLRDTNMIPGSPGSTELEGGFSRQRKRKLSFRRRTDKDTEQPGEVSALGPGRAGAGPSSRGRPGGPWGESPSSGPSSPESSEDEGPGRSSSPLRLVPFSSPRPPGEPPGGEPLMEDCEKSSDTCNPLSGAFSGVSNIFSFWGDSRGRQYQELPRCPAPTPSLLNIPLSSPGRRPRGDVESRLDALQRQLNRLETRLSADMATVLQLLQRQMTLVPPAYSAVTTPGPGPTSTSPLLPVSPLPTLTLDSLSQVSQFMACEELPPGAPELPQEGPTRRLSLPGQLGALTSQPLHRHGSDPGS

First: CCOC(=O)CN(C(=O)c1ccccc1[N+](=O)[O-])C(C)(C)C
Second: CN(C)CCNC(=O)/C(=C/c1cccc([N+](=O)[O-])c1)NC(=O)c1ccccc1
The “hERG current change (%, negative = inhibition) at 10uM” value of the first is higher: 9.73% for the first, -66.9% for the second.

Compared with `COc1cccc(NC(=O)CCC2CCN(C(=O)c3ccc(C(C)=O)s3)CC2)c1`, `COc1cccc(NC(=O)CCC2CCN(C(=O)c3cccc(NC(C)=O)c3)CC2)c1` is higher in “hERG current change (%, negative = inhibition) at 10uM” value: -36.9% for the first, -28.4% for the second.

First: Cc1cccc(NC(=O)CCC2CCN(C(=O)c3ccc(C)s3)CC2)c1
Second: COCc1ccc(C(=O)N2CCC(CCC(=O)Nc3cccc(C)c3)CC2)s1
The “hERG current change (%, negative = inhibition) at 10uM” value of the first is lower: -65.5% for the first, -15.1% for the second.

Going from `COc1cccc(C(=O)N2CCC(CCC(=O)Nc3cccc(C)c3)CC2)c1` to `COc1ccc(C(=O)N2CCC(CCC(=O)Nc3cccc(C)c3)CC2)cc1`, the “hERG current change (%, negative = inhibition) at 10uM” value falls from -28.6% to -68.3%.

Compared with `O=[N+]([O-])c1ccc(-c2nc(NCC3CCCO3)c3ccccc3n2)cc1` (centres unmarked), `Cc1ccc(S(=O)(=O)N(CC2CO2)c2ccccc2[N+](=O)[O-])cc1` (centres unmarked) is higher in “hERG current change (%, negative = inhibition) at 10uM” value: 12.3% for the first, 13.1% for the second.

First: O=C(Cc1ccsc1)N1CCN(S(=O)(=O)c2cc(C(F)(F)F)cc(C(F)(F)F)c2)CC1
Second: Cc1ccc(NS(=O)(=O)c2ccc(C)c(C(=O)N3CCN(C)CC3)c2)cc1.Cl
The “hERG current change (%, negative = inhibition) at 10uM” value of the first is higher: 1.69% for the first, -14.8% for the second.

Compared with `Cc1ccc(S(=O)(=O)CCc2nc3ccccc3[nH]2)cc1`, `CCN(c1ccccc1)S(=O)(=O)c1ccc(C(=O)Nc2nccs2)cc1` is higher in “hERG current change (%, negative = inhibition) at 10uM” value: -17.6% for the first, 8.62% for the second.

Going from `Cc1nc2cc(C)c(C)cc2s1` to `Cc1noc(C)c1COc1ccc(C(=O)O)cc1`, the “hERG current change (%, negative = inhibition) at 10uM” value rises from 15.7% to 17.1%.

First: CS(=O)(=O)N(CC(=O)NC1CCCCCC1)Cc1ccccc1
Second: O=C(NC1CCCCC1)C(c1ccco1)N(C(=O)c1csnn1)c1cccc(Cl)c1 (centres unmarked)
The “hERG current change (%, negative = inhibition) at 10uM” value of the first is lower: -1.26% for the first, 4.93% for the second.

Going from `CN1C(=O)C(CC(=O)Nc2ccc(F)cc2)N(NC(=O)c2cccc(F)c2)C1=S` (centres unmarked) to `Cc1cccc(C)c1NS(=O)(=O)c1ccc(NC(=O)c2ccc(Cl)c([N+](=O)[O-])c2)cc1`, the “hERG current change (%, negative = inhibition) at 10uM” value rises from -3.79% to 13.9%.

Going from `CCn1c(SCC(=O)c2ccc3ccccc3c2)nnc1-c1cccs1` to `O=C(CSc1nnnn1-c1cccc2ccccc12)Nc1ccc(N2CCOCC2)c(Cl)c1`, the “hERG current change (%, negative = inhibition) at 10uM” value rises from -8.29% to 2.68%.

Compared with `COc1cc(C(=O)NC(=S)NCc2ccco2)cc(OC)c1OC`, `C=CCNC(=O)/C(=C/c1cccc([N+](=O)[O-])c1)NC(=O)c1ccco1` is lower in “hERG current change (%, negative = inhibition) at 10uM” value: 1.74% for the first, -27.5% for the second.

Going from `CCOC(=O)C1(Cc2ccccc2)CCN(Cc2cc(=O)c3ccccc3[nH]2)CC1` to `CCOC(=O)C1(Cc2ccccc2)CCN(Cc2ccon2)CC1`, the “hERG current change (%, negative = inhibition) at 10uM” value falls from 13.5% to 0.71%.

First: CC(=O)Nc1ccc2nc(CN3CCC(CO)(CCc4ccccc4)CC3)ccc2c1
Second: CCOC(=O)C1(Cc2ccccc2)CCN(Cc2ccc3cc(NC(C)=O)ccc3n2)CC1
The “hERG current change (%, negative = inhibition) at 10uM” value of the first is higher: -68.2% for the first, -68.7% for the second.

Compared with `CC(=O)Nc1ccc2nc(CN3CCN(CC(C)C)C(CCO)C3)ccc2c1` (centres unmarked), `CC(=O)Nc1ccc2nc(CN3CCN(CC=C(C)C)C(CCO)C3)ccc2c1` (centres unmarked) is lower in “hERG current change (%, negative = inhibition) at 10uM” value: 17% for the first, 11.5% for the second.

Compared with `COc1ccc(C(=O)Nc2nc3c(s2)CCCC3)cc1S(=O)(=O)N1CCCc2ccccc21`, `O=C(Nc1nnc(SCc2ccccc2Cl)s1)c1cccc([N+](=O)[O-])c1` is lower in “hERG current change (%, negative = inhibition) at 10uM” value: -2.36% for the first, -3.26% for the second.

First: CCCCc1n[nH]c2c1/C(=N/O)CC(c1ccccc1)C2 (centres unmarked)
Second: Cc1cccc(C)c1OCC(O)CNC(C)c1ccccc1.Cl (centres unmarked)
The “hERG current change (%, negative = inhibition) at 10uM” value of the first is higher: 8.46% for the first, -13.7% for the second.

Compared with `O=C(O)C(=O)O.OC(CNCCc1ccc(C(F)(F)F)cc1)COC(c1ccccc1)c1ccccc1` (centres unmarked), `COc1ccccc1COCC(O)CNCCc1ccc(C(F)(F)F)cc1.O=C(O)C(=O)O` (centres unmarked) is lower in “hERG current change (%, negative = inhibition) at 10uM” value: -34.7% for the first, -56.5% for the second.

Compared with `OC(CNCCc1ccc(C(F)(F)F)cc1)COc1cccc2ccccc12` (centres unmarked), `COc1ccc(CCNCC(O)c2ccccc2)cc1.O=C(O)C(=O)O` (centres unmarked) is higher in “hERG current change (%, negative = inhibition) at 10uM” value: -36.5% for the first, -11.4% for the second.

First: COc1ccc(C(OCC(O)CNC(C)c2ccccc2)c2ccc(OC)cc2)cc1 (centres unmarked)
Second: COc1ccc(C(OCC(O)CNCCc2ccccc2)c2ccc(OC)cc2)cc1.O=C(O)C(=O)O (centres unmarked)
The “hERG current change (%, negative = inhibition) at 10uM” value of the first is higher: -52.4% for the first, -63.7% for the second.

First: CC(NCC(O)COc1ccc2ccccc2c1)c1ccccc1.O=C(O)C(=O)O (centres unmarked)
Second: COc1ccc(OCC(O)CNC(C)c2ccccc2)cc1.Cl (centres unmarked)
The “hERG current change (%, negative = inhibition) at 10uM” value of the first is lower: -44% for the first, 5.12% for the second.

Compared with `COc1cccc(OCC(O)CNC(C)c2ccccc2)c1.Cl` (centres unmarked), `CC(NCC(O)COc1ccc(Br)cc1)c1ccccc1.Cl` (centres unmarked) is lower in “hERG current change (%, negative = inhibition) at 10uM” value: 2.14% for the first, 0.452% for the second.

Compared with `COc1ccc(C(OCC(O)CNCCc2ccc(S(N)(=O)=O)cc2)c2ccc(OC)cc2)cc1` (centres unmarked), `Cc1ccc(C(OCC(O)CNC(CO)C(O)c2ccc([N+](=O)[O-])cc2)c2ccccc2)cc1` (centres unmarked) is higher in “hERG current change (%, negative = inhibition) at 10uM” value: -43.2% for the first, -22.4% for the second.

First: Cc1ccc(C(OCC(O)CNC(C)c2ccccc2)c2ccccc2)cc1 (centres unmarked)
Second: CC(C)c1ccc(OCC(O)CNC(C)c2ccccc2)cc1.Cl (centres unmarked)
The “hERG current change (%, negative = inhibition) at 10uM” value of the first is higher: -58.2% for the first, -65.3% for the second.

First: COC(=O)c1cc(S(=O)(=O)NCc2ccccc2Cl)c[nH]1
Second: CCOc1ccc(N(CC(=O)Nc2ccccc2C(=O)NC(C)CC)S(C)(=O)=O)cc1 (centres unmarked)
The “hERG current change (%, negative = inhibition) at 10uM” value of the first is higher: 17.1% for the first, -13.3% for the second.

Compared with `C1CN(CCN2CCOCC2)CCN1`, `Cc1c(C(=O)N2CCOCC2)c(S(=O)(=O)N2CCN(c3ccc(Cl)cc3)CC2)c(C)n1C` is lower in “hERG current change (%, negative = inhibition) at 10uM” value: 21% for the first, -37.6% for the second.

Compared with `O=C(Nc1cc(Oc2ccc(Cl)cc2)cc([N+](=O)[O-])c1)c1ccco1`, `COc1ccc(C(=O)N/C(=C\c2cccc([N+](=O)[O-])c2)C(=O)Nc2cccc(C(=O)O)c2)cc1` is lower in “hERG current change (%, negative = inhibition) at 10uM” value: 15% for the first, 5.3% for the second.

Compared with `CCOc1cnn(-c2cc(Oc3ccc(C)cc3)ncn2)c(=O)c1Cl`, `COc1ccc(CN2C(=O)c3ccccc3C(/C=N\OCc3ccc(C)cc3)C2=O)cc1` (centres unmarked) is higher in “hERG current change (%, negative = inhibition) at 10uM” value: -12.4% for the first, 8.84% for the second.

First: O=C1CCCN1c1cc(Cl)ccc1Cl
Second: Cc1[nH]c(C)c(S(=O)(=O)N2CCN(c3cccc(Cl)c3)CC2)c1C(=O)N1CCCC1
The “hERG current change (%, negative = inhibition) at 10uM” value of the first is higher: 2.17% for the first, -6.94% for the second.

Going from `CN(Cc1nc(-c2cnccn2)no1)CC1(c2ccccc2)CC1(C)C` (centres unmarked) to `OCCC1CN(Cc2cccn2-c2nccs2)CCN1CCc1ccccc1` (centres unmarked), the “hERG current change (%, negative = inhibition) at 10uM” value falls from 4.2% to -73.6%.

Compared with `COc1ccc(-c2nnc(-c3ccc(N)cc3)o2)cc1`, `COc1ccccc1N1CCN(C(=O)/C=C/c2ccc3c(c2)OCO3)CC1` is lower in “hERG current change (%, negative = inhibition) at 10uM” value: -5.64% for the first, -10.5% for the second.

Going from `CC1CCCCN1C(=O)c1ccc(S(=O)(=O)N2CCCCC2C)cc1` (centres unmarked) to `Cc1ccc(S(=O)(=O)N2CCCCC2C(=O)N2CCN(C)CC2)cc1` (centres unmarked), the “hERG current change (%, negative = inhibition) at 10uM” value rises from -9.35% to 18.1%.

First: CC(C)(C)c1ccc(C(=O)N/C(=C\c2cccc([N+](=O)[O-])c2)C(=O)Nc2cccc(C(=O)O)c2)cc1
Second: C=CCNC(=O)/C(=C/c1cccc([N+](=O)[O-])c1)NC(=O)c1ccccc1
The “hERG current change (%, negative = inhibition) at 10uM” value of the first is higher: 12.7% for the first, -31.2% for the second.

First: C=CCNC(=O)/C(=C\c1cccc([N+](=O)[O-])c1)NC(=O)c1ccccc1
Second: OCCC1CN(Cc2cccn2-c2nccs2)CCN1Cc1ccccc1 (centres unmarked)
The “hERG current change (%, negative = inhibition) at 10uM” value of the first is higher: -53.4% for the first, -69.3% for the second.

First: Cc1c(C(=O)N(CC(C)C)c2c(N)n(Cc3ccccc3)c(=O)[nH]c2=O)sc2nc3n(c(=O)c12)CCC3
Second: Cc1[nH]c(C)c(S(=O)(=O)N2CCN(c3ccccc3)CC2)c1C(=O)N1CCCC1
The “hERG current change (%, negative = inhibition) at 10uM” value of the first is higher: 7.27% for the first, -10.4% for the second.

Going from `CC(C)CN1C(=O)C(=O)N(CC(=O)c2ccc[nH]2)C1=O` to `CC(C)CCN1CCN(Cc2cccn2-c2nccs2)CC1CCO` (centres unmarked), the “hERG current change (%, negative = inhibition) at 10uM” value falls from 1.48% to -52.1%.

Compared with `Cc1[nH]c(C)c(S(=O)(=O)N2CCN(c3ccc(Cl)cc3)CC2)c1C(=O)N1CCCC1`, `Cc1c(C(=O)N2CCCCC2)c(S(=O)(=O)N2CCN(c3ccc(Cl)cc3)CC2)c(C)n1C` is higher in “hERG current change (%, negative = inhibition) at 10uM” value: -66.4% for the first, -55.7% for the second.

First: CC(=O)c1ccc(N2CCN(S(=O)(=O)c3c(C(=O)N4CCCCC4)c(C)n(C)c3C)CC2)cc1
Second: Cc1c(S(=O)(=O)Nc2ccc3c(c2)OCCO3)c(=O)n(C)c(=O)n1C
The “hERG current change (%, negative = inhibition) at 10uM” value of the first is higher: -2.75% for the first, -10.7% for the second.

Going from `CCOc1ccc(OCC)c(NC(=O)C2CCN(c3ncccn3)CC2)c1` to `CCOc1ccc(CN2CCN(Cc3cccn3-c3nccs3)CC2CCO)cc1` (centres unmarked), the “hERG current change (%, negative = inhibition) at 10uM” value falls from -30% to -76.1%.

First: CCC(C)CCN1C(N(C)C)=NC[C@@H]1C (some centres unmarked)
Second: CC(C)N1CCN(Cc2cccn2-c2nccs2)CC1CCO (centres unmarked)
The “hERG current change (%, negative = inhibition) at 10uM” value of the first is higher: 15.3% for the first, 10.2% for the second.

Going from `OCCC1CN(Cc2cccn2-c2nccs2)CCN1C1CCCCC1` (centres unmarked) to `CC(C)=CCN1CCN(Cc2cccn2-c2nccs2)CC1CCO` (centres unmarked), the “hERG current change (%, negative = inhibition) at 10uM” value rises from -37.8% to -34.1%.

In the case of `CCOCCCNS(=O)(=O)c1cc2[nH]c3c(c2cc1C)C(=O)CC(C)(C)C3`, the “hERG current change (%, negative = inhibition) at 10uM” value is reported as -6.44%.
